In PubChem BioAssay (NCATS) one finds Potency, viability and viability (% of DMSO) data, which are given here for 16 compounds.

Assay [1] is described as follows: Quantitative High-Throughput drug screen in 47 multiple myeloma cell lines against the NCATS MIPE library collection: MM1S_ATCC cell viability assay (AID 1918980). Note: nearly all actives have a fitted effect of over 45% in size. Summed up: (§1)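 Cells were exposed to library compounds for 48 hours, after which ATP was measured by CellTiter-Glo. Signal was taken as median relative luminescence units.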
Assay [2] in a line: Quantitative High-Throughput drug screen in 47 multiple myeloma cell lines against the NCATS MIPE library collection: MM1R_ATCC cell viability assay (AID 1918981). Note: nearly all actives have a fitted effect of over 35% in size. Summed up:
as §1

Assay [3] can be described thus: Quantitative High-Throughput drug screen in 47 multiple myeloma cell lines against the NCATS MIPE library collection: KMS28PE_JCRB cell viability assay (AID 1918983). Note: nearly all actives have a fitted effect of over 35% in size. Summed up: as §1
A short description of assay [4]: Quantitative High-Throughput drug screen in 47 multiple myeloma cell lines against the NCATS MIPE library collection: L363_DSMZ cell viability assay (AID 1918984). Note: nearly all actives have a fitted effect of over 40% in size. Summed up:
as §1

Assay [5] in a line: Quantitative High-Throughput drug screen in 47 multiple myeloma cell lines against the NCATS MIPE library collection: SKMM1_PLB cell viability assay (AID 1919863). Note: nearly all actives have a fitted effect of over 35% in size. The conditions noted are these: SKMM1 myeloma viability, CellTiter-Glo ATP, 48 h; viability: stronger effect = lower value. Summed up: as §1
A general note: In ATP-based viability assays light output follows the ATP content of the culture.

Assay [6] in a line: Quantitative High-Throughput drug screen in 47 multiple myeloma cell lines against the NCATS MIPE library collection: LP1_DSMZ cell viability assay (AID 1918982). Note: nearly all actives have a fitted effect of over 35% in size. The procedure, abridged: as §1
Assay [7] can be described thus: Quantitative High-Throughput drug screen in 47 multiple myeloma cell lines against the NCATS MIPE library collection: KMS34_JCRB cell viability assay (AID 1918985). Note: nearly all actives have a fitted effect of over 40% in size. Summed up: as §1
Assay [8] is described as follows: Quantitative High-Throughput drug screen in 47 multiple myeloma cell lines against the NCATS MIPE library collection: OCIMY7_PLB cell viability assay (AID 1918987). Note: nearly all actives have a fitted effect of over 65% in size. The conditions noted are these: OCI-MY7 myeloma viability, CellTiter-Glo ATP, 48 h; viability (% of DMSO): at 45.8 µM (top of the series). The procedure, abridged:
as §1

The nature of assay [9]: Quantitative High-Throughput drug screen in 47 multiple myeloma cell lines against the NCATS MIPE library collection: OCIMY5_PLB cell viability assay (AID 1918988). Note: nearly all actives have a fitted effect of over 65% in size. The procedure, abridged:
as §1

Assay [10] can be described thus: Quantitative High-Throughput drug screen in 47 multiple myeloma cell lines against the NCATS MIPE library collection: OPM1_PLB cell viability assay (AID 1918989). Note: nearly all actives have a fitted effect of over 40% in size. The procedure, abridged: as §1

The structures appear in SMILES notation. Records with an inconclusive call do not appear. Values without a mark were called inactive. Active and inactive are the calls of the source. Calls come from the whole dose curve; as a rule, active = well fitted cell-killing curve with a large enough effect; inconclusive = small, poorly fitted or top-dose-only effect, or effect the other way; inactive = no such curve, though single readings can be large or run the other way.
Potency is the fitted concentration of half-maximal effect.

Turning to `CC(C)Oc1ccc(C(=O)N[C@H](CNC(=O)CN(C)C)Cc2ccc(-c3cn4cccc([C@H](C)O)c4n3)cc2)cc1Cl`, the Potency in [1] was 6.62 µM (active); in [2], 0.59 µM (active); in [3], 0.59 µM (active); in assay [4], 0.0833 µM (active); in assay [5], 0.296 µM (active).
Turning to `CC(=O)NCC(=O)N1[C@H]2CC[C@H]1c1cc(Nc3ncc(C(F)(F)F)c(NC4CCC4)n3)ccc12`, the Potency is 3.32 µM (active) in assay [1]; 7.43 µM (active) in assay [6]; 4.18 µM (active) in assay [3]; 0.935 µM (active) in [4]; 0.833 µM (active) in assay [7]; 0.0935 µM (active) in [8]. The Potency in assay [9] was 1.18 µM (active); in assay [10], 0.59 µM (active); in [5], 20.9 µM (active).
`C=CC(=O)Nc1cc(NC(=O)c2ccc(C)c(NC(=O)c3ccno3)c2)cc(C(F)(F)F)c1`: the Potency in [1] is 16.6 µM (active); in [2], 20.9 µM (active); in [9], 18.7 µM (active); in assay [10], 23.5 µM (active); in assay [5], 18.7 µM (active).
By viability is commonly meant a read-out of living cells in per cent, often relative to untreated cells. As for `C[C@H](CCC(=O)O)[C@H]1CCC2C3C[C@H](O)[C@@H]4C[C@H](O)CC[C@]4(C)C3CC[C@@]21C` (some centres not stated), the Potency result in assay [1], in assay [6], in assay [3], in assay [4], in assay [9] and in [10] was “inactive” throughout. In addition, the viability in [5] is 96.1%.
As to `O=C1NC(=O)C(=Cc2ccc3nccc(-c4ccncc4)c3c2)S1`, the Potency in [1] is 0.118 µM (active); in assay [2], 0.105 µM (active); in assay [3], 0.372 µM (active); in assay [4] it was 0.0469 µM (active); in assay [8], 0.0662 µM (active); in [9], 0.526 µM (active). Further, the figures for the Potency in assay [10] and in [5] were 0.0743 µM (active) and 0.59 µM (active), respectively.
On to `CNC(=O)c1ccc(Nc2cc(Nc3ccccc3S(=O)(=O)C(C)C)c3cc[nH]c3n2)nc1`, for which the Potency in [1] was 13.2 µM (active); in [2], 6.62 µM (active); in [3], 9.35 µM (active); in assay [4] it was 2.35 µM (active); in assay [8], 0.833 µM (active); in assay [9], 4.69 µM (active). Also, the Potency is 1.66 µM (active) in assay [10] and 18.7 µM (active) in assay [5].
Regarding `COc1cc(CCc2cc(NC(=O)c3ccc(N4C[C@@H](C)N[C@@H](C)C4)cc3)n[nH]2)cc(OC)c1`, the Potency in [1] is 20.9 µM (active); in assay [2] it was 26.4 µM (active); in [3] it was 13.2 µM (active); in assay [7], 16.6 µM (active); in assay [8], 18.7 µM (active); in assay [9], 16.6 µM (active). For the same compound, the Potency in [10] is 14.8 µM (active).
As for `CCOC(=O)[C@@H](N)Cc1ccc(-c2cc(O[C@H](c3ccc(Cl)cc3-n3ccc(C)n3)C(F)(F)F)nc(N)n2)cc1`, the Potency in [1] is 2.96 µM (active); in [2], 14.8 µM (active); in assay [3], 20.9 µM (active); in assay [4], 10.5 µM (active); in assay [7], 16.6 µM (active); in assay [8] it was 11.8 µM (active). Further, the Potency in [9] is 18.7 µM (active); in assay [5] it was 23.5 µM (active).
In the case of `CCCNC(=O)[C@H]1O[C@H]1C(=O)N[C@H](C(=O)N1CCC[C@@H]1C(=O)OC)C(C)CC` (some centres not stated), the Potency in [1] is 2.35 µM (active); in assay [6] it was 14.8 µM (active); in assay [3], 7.43 µM (active); in assay [4], 8.33 µM (active); in assay [8], 3.32 µM (active); in [10], 18.7 µM (active). The Potency in [5] is 20.9 µM (active).
On to `CC(O)(C#Cc1ccc2c(c1)N(c1nc(N)ncc1Cl)CC2)c1nccs1` (configuration not stated), for which the Potency is 11.8 µM (active) in assay [1]; 18.7 µM (active) in assay [2]; 16.6 µM (active) in [4]; 2.64 µM (active) in [8]; 20.9 µM (active) in [9]; 14.8 µM (active) in [10].
For the compound `O=C(O)C[C@H](O)C[C@H](O)C=Cc1c(C2CC2)nc2ccccc2c1-c1ccc(F)cc1`, the Potency was 5.26 µM (active) in assay [1]; 5.9 µM (active) in [2]; 14.8 µM (active) in assay [3]; 5.26 µM (active) in assay [4]; 2.35 µM (active) in assay [8]; 11.8 µM (active) in assay [5].
In the case of `COC[C@H](NC(=O)c1cnc(C)s1)C(=O)N[C@@H](COC)C(=O)N[C@@H](Cc1ccccc1)C(=O)[C@@]1(C)CO1`, the Potency is 0.059 µM (active) in assay [1]; 0.148 µM (active) in assay [6]; 0.0662 µM (active) in assay [3]; 0.0372 µM (active) in [4]; 0.0743 µM (active) in assay [7]; 0.0372 µM (active) in assay [9]. The results for the Potency in assay [10] and in [5] were 0.118 µM (active) and 0.372 µM (active), respectively.
Take `CNC(=O)c1cccc(-c2ccc3c(N4CCOC[C@H]4C)nc(N4CCOC[C@H]4C)nc3n2)c1`: the Potency is 0.0833 µM (active) in assay [1]; 0.0662 µM (active) in assay [2]; 0.0187 µM (active) in assay [3]; 0.0118 µM (active) in [4]; 0.059 µM (active) in assay [7]; 5.9 µM (active) in assay [9]. In addition, the Potency in [5] was 0.0662 µM (active). Further, the viability (% of DMSO) in assay [8] is 66.1% (active).
As to `O=C(NCc1ccccc1)[C@H](Cc1ccccc1)NC(=O)[C@@H]1O[C@@H]1C(=O)NCCc1ccc(O)cc1`, the Potency in [1] was 1.18 µM (active); in assay [2], 10.5 µM (active); in assay [4] it was 16.6 µM (active). The Potency result in assay [3] and in assay [8] was “inactive” throughout. Also, the viability in assay [5] is 128%.
On to `O=C(CCCCCCC(=O)Nc1cccnc1)NO`, for which the Potency is 3.32 µM (active) in assay [1]; 2.64 µM (active) in assay [2]; 4.18 µM (active) in assay [3]; 5.9 µM (active) in [4]; 3.32 µM (active) in assay [9]; 4.18 µM (active) in assay [10]. The Potency in assay [5] was 5.9 µM (active).
`C=C(C)[C@@H]1CC[C@]2(C(=O)O)CC[C@]3(C)[C@H](CC[C@@H]4[C@@]5(C)CC[C@H](O)C(C)(C)[C@@H]5CC[C@]43C)[C@@H]12`: the Potency result in [1], in assay [6], in assay [4], in assay [7] and in assay [10] was “inactive” in each case. Also, the Potency in assay [3] was 3.72 µM (active); in assay [5] it was 0.935 µM (active).
